From PubChem
A selection: hits, their analogues and other compounds. The true share with any hit is near 19%.
IL-1B inflam inh – qHTS for Inhibitors of Inflammasome Signaling: IL-1-beta AlphaLISA Primary Screen; THP-1 LPS/ATP IL-1B secretion, AlphaLISA, 16 h; active compounds read low; activity change, % at 57.5 µM; hit rate 4.7% among 360,000; in the data active means activity change below about -50%; inconclusive means mostly about -30% to -49%
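Secreted IL-1B measured by AlphaLISA bead assay after 16 h compound exposure of THP-1 cells; compounds (final up to 57.5 uM) added 1 h before LPS (250 ng/mL) and ATP (1.25 mM) stimulation; lower signal means less secretion.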
HT1080 IDH1KD tx – qHTS for induction of synthetic lethality in tumor cells producing 2HG: qHTS for the HT-1080-IDH1KD cell line; hit rate 2% among 360,000; AID 686971, 2013; HT-1080 IDH1 knockdown viability, ATP luminescence, 48 h; Potency, µM (doses to about 46.1 µM), for inactives: top-dose activity, negative = toxicity, most hits filed as cytotoxic;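 further: potency means the concentration at half of the fitted maximal effect; 0% = DMSO wells and -100% = cell-free medium wells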
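After a 2 h attachment period, IDH1KD HT-1080 cells took pin-transferred compound for 48 h at 37 °C; ATP-based luminescence after 10 min room-temperature reagent incubation reported viability.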
HT1080NT lethal – qHTS for induction of synthetic lethality in tumor cells producing 2HG: qHTS for the HT-1080-NT fibrosarcoma cell line | HT-1080-NT fibrosarcoma viability, CellTiter-Glo ATP luminescence, 48 h | Potency, µM (series often up to 46.1 µM), without a hit: top-dose activity, negative = less viability, actives largely listed as cytotoxic | hit rate 1.6% among 360,000 | AID 686970, 2013;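 further: NT is the 2HG producing partner of a matched IDH1 knockdown line; potency means the concentration at half of the fitted maximal effect; 0% = DMSO-treated cells and -100% = media-only wells without cells; nearly all actives have a fitted effect of over 55% in size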
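HT-1080-NT; 750 cells/well; 5% FBS RPMI; 48 h compound, 37 degrees C; CellTiter-Glo luminescence; curve fitting and curve-class assignment.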
TDP1 cell noCPT – qHTS for Inhibitors of human tyrosyl-DNA phosphodiesterase 1 (TDP1): qHTS in cells in absence of CPT | DT40 Tdp1-/- hTDP1 cells, no CPT, ATP luminescence, 48 h | Potency, µM (titrated, usually from 46.2 µM), for inactives: top-dose activity change, negative = growth inhibition, actives largely listed as inhibitors | hit rate 15% among 420,000 | AID 686978, 2013; further: potency means the concentration at half of the fitted maximal effect; nearly all actives have a fitted effect of over 55% in size
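Growth kinetics read by CellTiter-Glo luminescence after ≥48 hr at 37 °C. Cells: DT40 Tdp1-/- stably carrying human TDP1, 400 per well, compound exposure in the absence of CPT (DMSO vehicle).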
DT40 TDP1 CPT – qHTS for Inhibitors of human tyrosyl-DNA phosphodiesterase 1 (TDP1): qHTS in cells in presence of CPT; hit rate 12% among 420,000; chicken DT40 Tdp1-/-;hTDP1 cells + 20 nM CPT, ATP luminescence, 48 h; Potency, µM (series often up to 46.2 µM), for inactives: top-dose activity change, negative = growth inhibition, most hits filed as inhibitors; further: potency means the concentration at half of the fitted maximal effect; nearly all actives have a fitted effect of over 55% in size
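Cell growth measured by CellTiter-Glo luminescence after a minimum 48 h, 37 C compound exposure with 20 nM CPT in Tdp1-knockout DT40 cells stably expressing hTDP1, seeded 400/well; qHTS titration format.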
Starred values were filed as active, the others as inactive; ? = inconclusive; · = not tested or not shown; [ ] = dose if it differs, or a comment. Unless noted, the call rests on the fitted dose curve; in most records, active means well fitted curve in the direction sought with a large enough effect; inconclusive means small, poorly fitted or top-dose-only effect, or another doubt; inactive means no such curve, though single readings can be large; an effect the other way counts as inactive or inconclusive. Unless noted, on the % scale 0 is the no-effect control and ±100 the full control effect.

SMILES	IL-1B inflam inh	HT1080 IDH1KD tx	HT1080NT lethal	TDP1 cell noCPT	DT40 TDP1 CPT
COc1ccc(-c2cc(C(=O)Nc3ccn(Cc4ccc(C)cc4)n3)no2)cc1OC	·	·	·	-19.1%	-20.7%
CCOC(=O)c1ccc(N(C(=O)CNC(=O)c2ccco2)C(C(=O)NCC2CCCO2)c2ccc(OC)c(OC)c2)cc1 (stereo not drawn)	21.1	-0.2%	-1.5%	-0.7%	-0.2%
CC(=O)c1cccc(NC(=O)Nc2ccc3c(c2)N(C)C(=O)CS3)c1	?	?	?	16.4µM*	16.4µM*
O=C(Cn1c(=O)n(Cc2ccco2)c(=O)c2sc3ccccc3c21)Nc1ccc(F)cc1F	·	·	·	10.3µM*	?
CCN(CC)CCNCc1cc(Cl)ccc1OCc1ccccc1F	-90.3*	?	23.1µM*	?	?
COc1ccc(OCCC(=O)OCC(=O)Nc2ccc(S(=O)(=O)N3CCOCC3)cc2)cc1	-65.4*	-10.6%	-10.7%	-17.5%	-0.1%
COc1ccc(C(=O)NC(=S)Nc2ccc(N3CCCC3)cc2)cc1	-4.6	1.8%	13.5%	-19.3%	-13.7%
COc1ccc(NC(C)=O)cc1NC(=O)c1ccc(Cl)cc1	23.9	-3.9%	0.7%	-6.9%	-2.9%
O=c1ccc(-c2ccccc2)no1	-2.5	11.3%	10.4%	7.4%	1.9%
CCCC(=O)N1CCN(c2ccc(NC(=S)NC(=O)c3cccc(C)c3)cc2)CC1	-64.8*	-1.3%	-3.3%	23.1µM*	?
COc1ccc(OC)c(-c2cc(Cl)c3c(c2)CC(CNC(=O)/C=C/c2ccccn2)O3)c1 (stereo not drawn)	·	·	·	-10.8%	2.6%[9.04 µM]
Cc1cc(NC(=O)COC(=O)[C@@H]2CCCN2C(=O)c2cccs2)no1	-0.2	8.0%	-2.7%	-12.6%	-30.9%
COc1ccc(Nc2ccc(Nc3ccc(OC)cc3)nn2)cc1	26.4	12.6%	18.6%	1.9%	-21.9%
O=C(NCCCn1ccnc1)c1ccc(N2CCCCC2)c([N+](=O)[O-])c1	-5.5	?	-6.8%	?	-1.0%
CC(Sc1nnc(Cn2c(=O)sc3ccccc32)n1C)c1ccccc1 (stereo not drawn)	7.1	-0.4%	-7.3%	-24.3%	?
CN(C)c1ccc(NC(=O)CSC2=Nc3ccccc3C3=NC(CC(=O)NCc4ccccc4)C(=O)N23)cc1 (stereo not drawn)	·	·	·	-11.3%	-8.2%
CCOC(=O)c1cnc(SSc2ncc(C(=O)OCC)c(N)n2)nc1N	0.0	-4.0%	1.1%	14.6µM*	23.1µM*
COc1ccc(C2=Cc3ccccc3C(CC(=O)C3CC3)N2c2ccc(C#CCCO)cc2)cc1 (stereo not drawn)	-6.6	?	-29.7%	?	?
CCCC(=O)NC(c1ccc(N(C)C)cc1)c1c(O)ccc2ccccc12 (stereo not drawn)	-5.7	-2.2%	3.5%	7.6%	7.4%
Cc1ccc(C(=O)c2cn(Cc3cccc(C)c3)c3nc(C)ccc3c2=O)cc1	·	·	·	20.6µM*	?
Cc1nc(NCCc2ccc(S(N)(=O)=O)cc2)c2c(C)c(C)sc2n1	-2.4	-24.5%	-13.1%	14.6µM*	16.4µM*
COc1ccc(CN(C)CC(=O)N2CCc3ccccc3C2)cc1	-7.0	7.0%	4.9%	?	-18.0%
CC1(Cc2cccc(C(F)(F)F)c2)C(=O)Nc2ccc(-c3ccc(F)c(Cl)c3)cc21 (stereo not drawn)	-69.8*	?	?	23.1µM*	?
COc1cc(OC)cc(-c2nc(-c3ccccc3)no2)c1	-0.7	18.6%	14.8%	-3.5%	-9.2%
Cc1ccccc1OCC(=O)Nc1ccc(C(N)=O)cc1	-5.4	7.7%	8.4%	5.8%	2.8%
O=C(NC(=S)Nc1ccc2c(c1)OCCO2)c1cccc2ccccc12	-21.3	2.3%	4.3%	?	?
CCOC(=O)C1(C)CCCCN1C(=O)c1cccc(Cl)c1 (stereo not drawn)	17.2	5.1%	10.8%	14.6µM*	20.6µM*
Cc1cccc(NC(=O)CN(C)C(=O)c2ccc(N3CCCCCC3)c([N+](=O)[O-])c2)c1C	-25.6	-13.0%	-29.1%	18.4µM*	23.1µM*
